# Pf growth 96h: Primary qHTS for delayed death inhibitors of the malarial parasite plastid, 96 hour incubation; P. falciparum luciferase reporter growth, 96 h; actives 6.9% (n = 320,000); Potency, µM (highest dose often 28.7 µM), for the others: at the highest dose activity change, negative = inhibition, actives largely listed as inhibitors; AID 504834, 2011; also: potency is read from the fitted curve at half-maximal effect; % is scaled to controls: 0 for no effect and ±100 for the full control effect
#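 Two parasite generations (96 h, 37 C, 5% CO2) of compound exposure in infected erythrocytes (0.05% parasitemia, 2% hematocrit). Luciferase-reporter P. falciparum; decreased luminescence indicates inhibited growth, aimed at apicoplast-acting delayed death.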
# Pf growth 48h: Primary qHTS for delayed death inhibitors of the malarial parasite plastid, 48 hour incubation | P. falciparum luciferase growth in erythrocytes, 48 h | Potency, µM (doses to about 28.7 µM), for inactives: at the highest dose activity change, negative = inhibition, usual class: inhibitors | actives 5.9% (n = 310,000); also: potency is read from the fitted curve at half-maximal effect; % is scaled to controls: 0 for no effect and ±100 for the full control effect
#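 Here the parasites carry a stable luciferase gene and grow inside erythrocytes in Albumax-based RPMI medium with compound for one erythrocytic cycle. Activity is scored as loss of luminescent signal.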
# HCV inh: qHTS Assay for Inhibitors of Hepatitis C Virus (HCV) | Huh7.5.1 HCVcc-Cre infection, luciferase reporter, 44 h | Potency, µM (doses to about 41.8 µM), without a hit: at the top dose activity change, negative = inhibition, most hits filed as inhibitors | actives 3.4% (n = 340,000) | AID 651820, 2012; also: potency is read from the fitted curve at half-maximal effect; % is scaled to controls: 0 for no effect and ±100 for the full control effect
#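 A cell-based infection assay in which seeded cells (1,000 per well) receive test compound after 4 h, are inoculated with HCVcc-Cre at approximately 0.5 moi, and are incubated 44 h before luminescence detection.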
# Shiga toxin inh: A qHTS for Small Molecule Inhibitors of Shiga Toxin. Vero cells, Shiga toxin protein synthesis inhibition reporter. inhibition, % at 38.7 µM. actives 9.2% (n = 290,000). AID 2315, 2010; in the data active = inhibition mostly above about 28%, no sharp cut-off; inactive = mostly below about 43%; also: 0% is about no effect
# HCMV inh: qHTS Assay for inhibitors of the human cytomegalovirus (HCMV); HFF cells, HCMV-luciferase reporter, 72 h; hits give low values; activity change, negative = inhibition, % at 57.5 µM; actives 4.5% (n = 410,000); AID 1259415, 2018; in the data active = activity change below about -60%; inconclusive = no clear call, values can overlap the other calls; inactive = above about -39%; also: % is scaled to controls: 0 for no effect and ±100 for the full control effect
#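 Inhibition of viral replication was scored as loss of reporter luminescence in HFFs infected with HCMV-luciferase (MOI 1 PFU/cell) for 72 h; compounds tested at 2 doses, normalized to buffer and Salinomycin controls.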
# CHX counter: Cycloheximide Counterscreen for Small Molecule Inhibitors of Shiga Toxin; cell reporter, cycloheximide protein synthesis inhibition counterscreen; max response, %; actives 12% (n = 300,000); in the data active = max response mostly above about 13%, no sharp cut-off; inactive = mostly below about 14%; also: read at 38.3 µM for the half of the compounds with a filed dose; 0% is about no effect
# HCV inh confirm: qHTS Assay for Inhibitors of Hepatitis C Virus (HCV): Confirmation Assay for Cherry-picked Compounds; shares compounds with HCV inh; HCVcc-Cre infectious virus cell assay, luciferase, inhibition; Potency, µM (series often up to 41.8 µM), inactives show top-dose activity, negative = inhibition, hits mostly inhibitors; actives 78% (n = 640); AID 720575, 2013; also: potency is read from the fitted curve at half-maximal effect; nearly all actives have a fitted effect of over 80% in size
# HCV host tox: qHTS Assay for Inhibitors of Hepatitis C Virus (HCV): Cytotoxicity Counterscreen for Cherry-picked Compounds; shares compounds with HCV inh; Potency, µM (series often up to 41.8 µM), for inactives: at the top dose activity change, negative = cytotoxicity, actives largely listed as inhibitors; HCV host cell line cytotoxicity counterscreen; actives 22% (n = 640); AID 720576, 2013;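 also: potency is read from the fitted curve at half-maximal effect; 44 h compound exposure; % is scaled to controls: 0 for no effect and ±100 for the full control effect; nearly all actives have a fitted effect of over 55% in size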
# * hit, by the source's call; ? = inconclusive; · = not tested or not shown; [ ] = another dose, or the depositor's remark. Shown are actives, neighbours in structure and some others; about 21% of the full set was active somewhere. Unless noted, calls follow the shape of the dose curve; as a rule, active = well fitted curve in the direction sought with a large enough effect; inconclusive = small, poorly fitted or top-dose-only effect, or another doubt; inactive = no such curve, though single readings can be large; an effect the other way counts as inactive or inconclusive.
SMILES,Pf growth 96h,Pf growth 48h,HCV inh,Shiga toxin inh,HCMV inh,CHX counter,HCV inh confirm,HCV host tox
CCC(=O)N(Cc1ccco1)c1nc(-c2ccccc2)cs1,?,-16%,?,3,-5,-5,?,29%
Cc1ccc(-n2nnnc2SCCNS(=O)(=O)c2ccccc2)cc1C,12%,?,?,-7,-19,-2,14µM*,-17%
COc1ccc(CNC(=O)c2ccc3c(=O)n4c(nc3c2)CCCCC4)cc1OC,?,?,?,·,-74*,·,7.9µM*,?
COc1cccc(C(=O)Nc2ccc3c(c2)CCCN3C(=O)c2cccs2)c1OC,-8%,?,4.5µM*,49*,-33,26*,25µM*,?
COc1cccc(NC(=O)Nc2ccc(Cc3ccncc3)cc2)c1,-25%,4%,?,42,?,9,?,4%
CC(C)(C)c1cc[n+](C2=C([O-])c3ccccc3C(=O)/C2=N\S(=O)(=O)c2cccs2)cc1,2.1µM*,1.3µM*,2.8µM*,73*,-100*,41*,25µM*,?
CCCC(=O)NC(=S)Nc1ccc(N2CCN(C(=O)c3cccs3)CC2)cc1,-6%[5.75 µM],?,0.79µM*,-4,-16,10,?,22%
Nc1ccccc1C#Cc1ccc([N+](=O)[O-])cc1,·,·,?,·,114,·,1.8µM*,9%
CCCCc1ccc(NC(=O)c2cc(-c3ccc(C)c(F)c3)on2)cc1,·,·,·,·,3,·,·,·
CCCCN(CC)CCNC(=O)c1cc2c(-c3ccc(Cl)cc3)nn(C)c2s1,-1%,0.33µM*,2.8µM*,-4,-100*,-2,7µM*,14%
CC1(c2nnc(-c3ccccc3)o2)CC(c2ccncc2)=NO1 (stereo not given),21%,0%,12%,2,-3,-4,·,·
COC(=O)C1=C(C)NC(=O)NC1c1ccc(-c2ccccc2Cl)o1 (stereo not given),3.7µM*,-3%,?,-21,-22,5,22µM*,2%
O=c1cc(C(F)(F)F)[nH]c(=S)n1-c1ccccc1,3%,7%,?,-2,-33,1,·,·
CCn1ncc(S(=O)(=O)N2CCN(c3cccc(OC)c3)CC2)c1C,-5%,11%,-14%,-9,?,-2,·,·
CCOc1cccc2sc(N(CCCN(C)C)C(=O)c3ccc(S(=O)(=O)N(C)Cc4ccccc4)cc3)nc12,0%,?,5µM*,-19,?,-10,14µM*,-29%
COC(=O)c1sc(NC(=O)/C=C/c2ccccc2Cl)nc1C,?,32%,5.6µM*,43,4,13,?,1%
CCC(CO)Oc1cc(NC(=O)c2ccc(C)cc2)c2ncn(C(C)C)c2c1 (stereo not given),-7%,?,?,·,-7,·,?,17%
CCCN(CCC)Cc1cc(=O)oc2ccccc12,·,·,·,·,-16,·,·,·
O=C(NCc1ccc2c(c1)OCO2)C1CCN(C(=O)Nc2ccc(Cl)cc2)CC1,-10%,-1%,?,-22,63,-6,13µM*,-1%
COc1ccc(S(=O)(=O)N2CCN(C(=O)c3cc(C)on3)CC2)cc1,?,5%,-13%,·,-12,·,·,·
COc1ccc(NC(=O)COc2ccc(-c3ccccc3)cc2)cc1,-15%,-6%,5%,·,1,·,·,·
COc1cc(C(F)(F)F)nc(-c2ccccn2)n1,50%,0%,-1%,-6,0,-2,·,·
CCc1c(-c2ccccc2)nc2ccccc2c1C(=O)NCCc1ccccc1,·,·,·,·,-17,·,·,·
O=C(CN1C(=O)NC2(CCCC2)C1=O)N1CCN(S(=O)(=O)c2ccccc2)CC1,-6%,7%,3%,-23,21,-2,·,·
COc1ccc(N=Nc2c(C)[nH]c3ccccc23)cc1,·,·,7.1µM*,·,14,·,20µM*,-6%
